Bioassay records: PubChem BioAssay, Broad Institute
In the library only some 3.4% were active in any assay of this set; here they are far more common.
Env fusion inh: inhibitors of HIV-1 Env-driven cell-cell fusion, primary screen, HeLa-JRFL effector, CEM21 target cells, luciferase. inhibition, % at 12.3 µM. actives 1.1% (n = 360,000). AID 651610, 2012;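 active means mean replicate inhibition score of at least 50 and every replicate individually at or above 50; inconclusive means only one of the two criteria met; inactive means mean below 50 and not all replicates reaching 50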;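 further: 0% = plate neutral controls and 100% = maraviroc near 300 nM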
miR-122 sensor: miR-122 Renilla sensor signal increase in Huh7, primary screen, miR-122 inhibitor project, cell-based, single point, plate reader; Huh7 miR-122 Renilla luciferase sensor, 48 h; neutral wells = 0, positive control = 100; activation (reporter increase), % at 12.5 µM; actives 0.3% (n = 340,000); AID 602342, 2012;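 active means mean replicate activation score at least 90 and every replicate individually at or above 90; inconclusive means only one of the two criteria met; inactive means neither criterion met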;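 further: higher luciferase means less miR-122 activity so hits act as miR-122 inhibitors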
esBAF inh: Bmi1 luciferase reporter increase in mESCs, primary screen, esBAF inhibitor project, mouse ES cells, Bmi1 luciferase knock-in, single point; 24 h; 100% = twice the neutral-well signal; reporter increase, % at 12.5 µM; actives 2% (n = 350,000); AID 602393, 2012; in the data active means activation above about 40%; inconclusive means no clear call, values can overlap the other calls;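 further: 0% = median of the plate's neutral control wells and 100% = double that signal; a rise in the Bmi1 reporter signal indicates esBAF inhibition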
Wnt bcat act: Wnt/beta-catenin pathway activators, primary screen, cell-based, plate reader, single point | activation, % at 9.35 µM | Wnt/beta-catenin reporter cell assay, activator | actives 1.2% (n = 300,000); in the data active means activation above about 30%, passing the limit was not always enough; inconclusive means no clear call, values can overlap the other calls;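 further: 0% = neutral control wells and 100% = positive control wells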
MITF TRPM1 HTS: activators of MITF-driven TRPM1 promoter reporter, primary screen, cell-based, SK-MEL-5, luciferase, single point; SK-MEL-5 TRPM1-promoter luciferase, 24 h; % of positive control, neutral wells = 0; activation, % at 12.5 µM; actives 0.75% (n = 300,000); AID 588334, 2011;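 active means mean activation of at least 80% with every replicate also reaching 80%; inconclusive means mean reaches 80% but some replicate falls short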;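 further: 0% = neutral control wells and 100% = parthenolide positive control wells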
The depositor's hits bear a star; ? = inconclusive; / = no result given; [ ] = dose if it differs, or a comment.

SMILES	Env fusion inh	miR-122 sensor	esBAF inh	Wnt bcat act	MITF TRPM1 HTS
COc1ccccc1S(=O)(=O)N[C@H]1CC[C@H](CCNC(=O)C2CCCC2)O[C@H]1CO	-5.5[16.7 µM]	32.6[16.7 µM]	-0.1	/	/
COc1ccccc1NC(=O)N[C@H]1CC[C@H](CC(=O)NCc2ccc(Cl)c(Cl)c2)O[C@H]1CO	/	/	9.4	/	/
Cc1ccc(NC(=O)c2nnn(-c3cc(C)cc(C)c3)c2N)cc1	-3.4	3.7	48.5*	31.2*	/
Cc1cccc(N2C(=O)N3[C@H](c4ccc(Br)cc4)[C@@H]4C(=O)N(C(C)(C)C)C(=O)[C@@H]4[C@]3(C)C2=O)c1	111.9*	-0.1	2.5	0.8	-5.3
O=C(NCCOc1ccccc1)c1ccccc1Cl	-3.1	/	-6.3	34.6*	71.3
C[C@@H]1CCCCO[C@@H](CN(C)CC2CCCCC2)[C@H](C)CN([C@H](C)CO)C(=O)c2cc(NS(=O)(=O)c3cn(C)cn3)ccc2O1	-8.0[16.7 µM]	1.9[16.7 µM]	6.0	/	/
CCOc1ccc(NC(=O)c2ccc3c(c2)N(C)CCS3)cc1	-69.2	-20.8	72.1*	37.4*	/
COc1ccc(NC(=O)Nc2cccc3c2O[C@H](CN(C)C(=O)Nc2c(C)noc2C)[C@@H](C)CN([C@@H](C)CO)C3=O)cc1	-9.4[16.7 µM]	6.1[16.7 µM]	6.2	/	/
OC(COc1ccc(OCc2ccccc2)cc1)CN1CCCCC1 (centres undefined)	/	8.9	14.2	/	87.7*
Cc1ccc(NC(=O)CCOc2ccccc2)cc1	-43.8	-4.6	55.9*	24.4	90.2*
C[C@@H]1CN([C@H](C)CO)C(=O)c2cc(/C=C/c3ccccc3)cnc2O[C@@H]1CN(C)C(=O)c1ccc2c(c1)OCO2	-17.0[16.7 µM]	-0.1[16.7 µM]	11.7	/	/
O=C(COc1ccccc1C(=O)c1cnn(-c2ccccc2)c1)Nc1ccccc1	-51.0	4.1	49.2*	?	64.5
COc1ccc2c(c1)C1=NN(/C(C)=C\C(C)=O)C(c3ccccc3)C1CC2 (centres undefined)	/	-4.6	48.3*	/	18.7
O=C(C[C@H]1CC[C@@H](NC(=O)Nc2ccccc2F)[C@@H](CO)O1)NCc1ccc(Cl)cc1	59.5*[16.7 µM]	/	1.0	/	/
COC(=O)c1c(C)[nH]c(C(=O)CSc2nnnn2-c2ccccc2)c1C	/	-2.1	48.4*	-2.5	-2.2
Cc1ccc(CNC(=O)c2cnc3ccccc3n2)cc1	26.7	-2.1	12.2	11.6	6.8
CCC1(CC)Nc2ccccc2C(=O)N1c1ccc(OC)cc1	-24.3	/	/	53.2*	41.8
C[C@H]1CCCCO[C@H](CN(C)S(=O)(=O)c2ccccc2)[C@@H](C)CN([C@@H](C)CO)C(=O)c2cc(NC(=O)Nc3ccc(F)cc3)ccc2O1	31.0[16.7 µM]	1.9[16.7 µM]	2.8	/	/
C[C@H]1CN([C@@H](C)CO)C(=O)c2cc(NC(=O)NC3CCCCC3)ccc2O[C@@H]1CN(C)Cc1ccncc1	-3.5[16.7 µM]	-8.5[16.7 µM]	-4.3	/	/
Cc1ccc(O)c(C(=O)c2cnn(-c3ccccc3)c2)c1	/	-1.5	49.7*	13.6	7.9
C[C@@H]1CN([C@@H](C)CO)C(=O)Cc2cc(NC(=O)Nc3ccc4c(c3)OCO4)ccc2O[C@H]1CN(C)S(=O)(=O)c1ccc(Cl)cc1	22.3[16.7 µM]	-2.7[16.7 µM]	-3.4	/	/
CCC(=O)N(C)C[C@H]1Oc2cc(-c3ccc(C#N)cc3)ccc2S(=O)(=O)N([C@@H](C)CO)C[C@H]1C	-0.9[16.7 µM]	-8.6[16.7 µM]	-4.9	/	/
C[C@@H]1CN([C@H](C)CO)C(=O)c2cccc(N(C)C)c2O[C@H]1CN(C)Cc1ccc(C(=O)Nc2ccccc2N)cc1	5.9[16.7 µM]	16.9[16.7 µM]	-3.5	/	/
Cc1ccc(S(=O)(=O)Nc2ccc3c(c2)CC(=O)N([C@@H](C)CO)C[C@H](C)[C@@H](CN(C)Cc2ccc(Cl)c(Cl)c2)O3)cc1	-16.0[16.7 µM]	-3.2[16.7 µM]	-4.1	/	/
CC(C)(C)S(=O)(=O)c1cnc(-c2ccc(Cl)cc2)nc1N	-17.2	/	/	39.1*	?
SMILES	Env fusion inh	miR-122 sensor	esBAF inh	Wnt bcat act	MITF TRPM1 HTS
C[C@H](CO)N1C[C@H](C)[C@@H](CN(C)C(=O)Nc2ccc3c(c2)OCO3)Oc2ncc(C#CC3(O)CCCC3)cc2C1=O	11.2[16.7 µM]	/	59.5*	/	/
COCC(=O)Nc1ccc2c(c1)[C@H]1C[C@@H](CC(=O)N3CCc4ccccc4C3)O[C@H](CO)[C@H]1O2	/	6.0[16.7 µM]	-1.2	/	/
Cc1nc(CNS(=O)(=O)c2ccc3c(c2)CCCC3)cs1	60.4*	/	1.7	-0.9	5.9
O=C(NC1CC1)c1ccc(-c2cnc3cccnn23)cc1	-4.9	5.2	24.5	34.6*	/
O=C(Cc1ccccc1F)Nc1ccc2c(c1)CCC2	-14.7	/	71.7*	16.5	129.0*
Cc1ccc(-c2cc(C(=O)NCCCn3ccnc3)c3ccccc3n2)s1	15.9	123.3*	14.2	-1.8	-13.7
O=C(Cc1ccccc1)N/N=C/c1ccc(OC(=O)/C=C\c2ccco2)cc1	-26.8	-10.9	-0.6	104.4*	-7.7
Cc1nn(C)c(C)c1/C=C/C(=O)c1ccccc1	-49.9	/	/	/	60.4
CN(C)S(=O)(=O)c1ccc(N2CCCC2)c(C(=O)NC(c2ccccc2)c2ccccc2)c1	?	23.2	-6.6	/	/
CO[C@@H]1CN(C)C(=O)c2ccc(NC(C)=O)cc2OC[C@H](C)N(C(=O)CN(C)C)C[C@@H]1C	4.6[16.7 µM]	7.1[16.7 µM]	-3.0	/	/
COCCOC(=O)c1[nH]c2c(c1C)C(=O)C(C(=O)OC)C(C)C2 (centres undefined)	-83.7	-9.0	31.1	6.7	73.3
Cc1cc(C)n(-c2nc(-c3cccc(Cl)c3)cs2)n1	/	0.7	49.0*	-2.1	/
CCC(=O)NC1=C(Nc2ccc(N)cc2)C(=O)c2ccccc2C1=O	-38.5	/	-6.3	33.6*	13.4
O=C(N/N=C/c1ccnc2ccccc12)c1ccccc1O	-28.8	-5.8	54.7*	7.8	29.0
COc1cccc(-c2cnc3c(c2)C(=O)N([C@H](C)CO)C[C@H](C)[C@@H](CN(C)CC2CCCC2)O3)c1	-8.2[16.7 µM]	/	-3.1	/	/
CC1CCCC(C)N1C(=O)c1cc(-c2ccco2)on1 (centres undefined)	0.1	0.5	17.7	4.2	31.5
CCOC(=O)Cc1csc(SCC(=O)c2c(N)n(CC(C)C)c(=O)n(C)c2=O)n1	43.9	-2.2	-24.8	/	-18.8
Cc1cccc(NS(=O)(=O)c2cc3c4c(c2)C(C)C(=O)N4CCC3)c1 (centres undefined)	2.9	109.9*	2.0	1.4	-5.6
C[C@@H]1CCCCO[C@@H](CN(C)C(=O)Nc2ccc(C(F)(F)F)cc2)[C@@H](C)CN([C@H](C)CO)C(=O)c2cc(NC(=O)c3ccccc3)ccc2O1	10.4[16.7 µM]	8.9[16.7 µM]	-2.3	/	/
C=CCN1C(=O)[C@]2(O[C@H](CCn3cc([C@H](O)c4ccccc4)nn3)[C@@H]([Si](C)(C)c3ccc(OC)cc3)[C@@H]2C)c2cc(N3CCOC3=O)ccc21	-3.2[16.7 µM]	/	/	/	/
CCCC(=O)Nc1sc2c(c1C#N)CCCC2	/	-5.3	52.7*	/	70.2
Cc1ccc(S(=O)(=O)NC2CCCCC2)cc1	/	59.9	7.4	4.6	-2.6
Cc1ccc2c(c1)[C@H]1[C@H](CO2)[C@H](c2ccccc2)[C@]2(C)C(=O)N(Cc3ccc(Cl)cc3)CC(=O)N12	65.3*	-1.9	-5.6	-8.0	-4.8
O=C(NC1CCCCC1)N(c1ccccc1)c1nnc(-c2cccc([N+](=O)[O-])c2)s1	-25.3	18.0	66.0*	12.5	/
